Rows were chosen to be rich in hits. Some 5.5% of all compounds tested hit in one or more screens of this group.
RORgamma inh: qHTS for inhibitors of ROR gamma transcriptional activity | Potency, µM (top dose mostly 53.6 µM), inactives show at the highest dose activity change, negative = inhibition, actives largely listed as inhibitors | Drosophila S2 Gal4-RORgamma UAS-luciferase reporter, 20 h | Nuclear receptor ROR-gamma (Mus musculus), P51450 | actives 5.4% (n = 310,000); also: % is scaled to controls: 0 for no effect and ±100 for the full control effect; nearly all actives have a fitted effect of over 60% in size
Target sequence (P51450 whole entry, looked up, the tested form may be a part): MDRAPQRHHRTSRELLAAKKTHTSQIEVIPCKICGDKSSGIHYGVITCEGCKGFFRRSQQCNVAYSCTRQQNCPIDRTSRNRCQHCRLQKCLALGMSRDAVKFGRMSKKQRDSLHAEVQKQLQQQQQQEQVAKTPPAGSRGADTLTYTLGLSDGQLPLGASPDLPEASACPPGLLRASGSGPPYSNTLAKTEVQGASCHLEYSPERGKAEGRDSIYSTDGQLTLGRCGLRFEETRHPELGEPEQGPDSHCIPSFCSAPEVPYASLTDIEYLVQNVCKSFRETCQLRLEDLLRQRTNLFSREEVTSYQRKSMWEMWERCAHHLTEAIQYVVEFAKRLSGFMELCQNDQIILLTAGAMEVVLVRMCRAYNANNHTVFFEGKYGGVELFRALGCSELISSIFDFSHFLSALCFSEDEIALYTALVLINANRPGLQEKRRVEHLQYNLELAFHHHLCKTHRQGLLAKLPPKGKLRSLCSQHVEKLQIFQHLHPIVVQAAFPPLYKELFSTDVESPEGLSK
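A Gal4/UAS one-hybrid system in insect cells: metallothionein-promoter Gal4–ROR gamma fusion plus Photinus luciferase reporter. Copper sulfate 700 uM final, 20 hr ambient incubation, luminescent detection after 10 min with reagent.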
VP16 counter: VP16 counterscreen qHTS for inhibitors of ROR gamma transcriptional activity | Drosophila S2 Gal4-VP16 UAS-luciferase, luminescence, 20 h | Potency, µM (doses to about 53.6 µM), inactives show top-dose activity, negative = inhibition, most hits filed as inhibitors | actives 3.5% (n = 310,000) | AID 2546, 2010;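 also: Gal4-VP16 expression switched on by copper sulfate through the metallothionein promoter; % is scaled to controls: 0 for no effect and ±100 for the full control effect; nearly all actives have a fitted effect of over 50% in size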
uPA generation: qHTS for Inhibitors of Cell Surface uPA Generation; cell surface uPA generation assay, qHTS; Potency, µM (doses to about 38.3 µM), for the others: top-dose activity change, negative = inhibition, usual class: inhibitors; actives 0.31% (n = 330,000); active = well fitted inhibition curve with a large enough effect; inconclusive = small, poorly fitted or top-dose-only effect; inactive = no such curve, though single readings can be large or run the other way; tested in mouse RAW 264.7 cells; also: % is scaled to controls: 0 for no effect and ±100 for the full control effect; nearly all actives have a fitted effect of over 55% in size
BCR signal inh: qHTS Assay to Find Inhibitors of Chronic Active B-Cell Receptor Signaling; AID 493014, 2011; Potency, µM (highest dose often 46.1 µM), for the others: top-dose activity change, negative = inhibition, hits mostly inhibitors; ABC-DLBCL IkBa-CBG/CBR reporter, luminescence ratio, 4 h; actives 0.05% (n = 340,000); active = well fitted inhibition curve with a large enough effect in the signal ratio, with a control signal flat, not every such curve was filed as active; inconclusive = small, poorly fitted or top-dose-only effect, or effect the other way, or a change in a side signal; the % refers to the signal ratio;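 also: plate controls were basal doxycycline-induced cells for no effect and cells given 10 µM MG132 for full effect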
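Compounds up to 46 uM were incubated four hours with TMD8 cells whose green CBG68 luciferase is fused to IkappaBalpha; red CBR luminescence normalised the signal, and concentration-effect curves were fitted to fusion, red and ratio data.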
Mito fusion act: qHTS Assay for Small Molecule Inhibitors of Mitochondrial Division or Activators of Mitochondrial Fusion. S. cerevisiae fusion-defective mutant growth rescue, CellTiterGlo 48 h. Potency, µM (doses to about 46.1 µM), for the others: top-dose growth rescue (activation), hits mostly activators. actives 0.23% (n = 320,000); also: % of control where 0% means no effect; nearly all actives have a fitted effect of over 45% in size
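Read-out: ATP-based luminescence (CellTiterGlo, 10 min ambient) reporting growth of fusion-defective ts yeast after 48 hours at 37C on glycerol/ethanol YPEG medium in the presence of compound.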
Integrin act MD: qHTS for Activators of Integrin-Mediated Alleviation for Muscular Dystrophy. alpha7betagal myoblasts, beta-gal FDG fluorescence, 48 h. Potency, µM (series often up to 38.3 µM), inactives show at the highest dose activation, most hits filed as activators. actives 0.064% (n = 350,000). AID 624291, 2012;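 also: 100% = response of the positive control SU9516; nearly all actives have a fitted effect of over 60% in size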
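Alpha7betagal+/- myoblasts (passage 13) were plated 16-24 hr, then exposed to compounds (1:260 dilution of DMSO stock) for 48 hours at 37C. After MPER lysis, β-galactosidase reporter activity was read as FDG fluorescence (ex 480/em 540) after 30 minutes.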
* hit, by the source's call. Unless noted, calls follow the shape of the dose curve; as a rule, active = well fitted curve in the direction sought with a large enough effect; inconclusive = small, poorly fitted or top-dose-only effect, or another doubt; inactive = no such curve, though single readings can be large; an effect the other way counts as inactive or inconclusive. Potency is read from the fitted curve at half-maximal effect.

For COc1cc(/C=N/NC(=S)NC2CC3C=CC2C3)cc(OC)c1OC (stereo not given) the results were RORgamma inh 1.8µM*, VP16 counter 4.5µM*, uPA generation 8%, BCR signal inh inconclusive, Mito fusion act 5% and Integrin act MD -8%.
`Cn1c(=O)c2c(nc(OC3CCCCCC3)n2C)n(C)c1=O` gave uPA generation -5% and Integrin act MD 25%.
`O=C(NC1=NCCS1)c1cc(Cl)ccc1Cl` gave uPA generation -9%, BCR signal inh 0%, Mito fusion act 7% and Integrin act MD -3%.
`Cc1ccccc1N1C(=O)CC(Sc2nnc(-c3ccccc3)o2)C1=O` (stereo not given) gave RORgamma inh 3.2µM*, VP16 counter 4µM*, uPA generation -11%, BCR signal inh inconclusive, Mito fusion act -16% and Integrin act MD -63%.
Cc1cccc(-c2nc(NCCN(C)C)c3ccccc3n2)c1 was read as Integrin act MD -38%.
C/C(N)=C(/C#N)C(=O)CSc1nnnn1-c1ccc(C)cc1C was read as RORgamma inh -25%, VP16 counter 13µM*, BCR signal inh -3%, Mito fusion act 0% and Integrin act MD -45%.
For COc1ccc(/C=C/C(=O)CC(=O)/C=C/c2cccc(O)c2OC)cc1O the results were RORgamma inh 6.3µM* and VP16 counter 4%.
Screening O=C(Nc1nnc(-c2ccccc2)o1)NC1CCCCC1 returned RORgamma inh 2.5µM*, VP16 counter 4.5µM*, uPA generation -2%, BCR signal inh 2%, Mito fusion act 8% and Integrin act MD -13%.
For CCOC(=O)C1CCN(c2ncnc3c2c(-c2ccccc2)cn3-c2ccc(Cl)cc2)CC1 the results were BCR signal inh 6%.
Screening O=C(NC(=S)Nc1ccc(Cc2ccncc2)cc1)c1ccccc1 returned RORgamma inh inconclusive, VP16 counter inconclusive, uPA generation 1%, BCR signal inh inconclusive, Mito fusion act 5% and Integrin act MD 29%.
Screening COc1ccc(-c2ccc(/C=C3/C(=N)N4C=CSC4=NC3=O)o2)c([N+](=O)[O-])c1 returned RORgamma inh 2.5µM*, VP16 counter 3.5µM*, uPA generation 5%, BCR signal inh inconclusive, Mito fusion act 0% and Integrin act MD 6%.
`O=C(O)[C@H]1NCCC[C@H]1C(=O)O` gave Mito fusion act -4%.
Screening CSCC[C@H](N)C(=O)N1CCC(C(=O)N[C@@H](C)C(=O)NCc2ccc(F)cc2)CC1 returned RORgamma inh -10%, VP16 counter 2%, uPA generation 6%, BCR signal inh -2%, Mito fusion act -1% and Integrin act MD 2%.
Screening CCCCCCCC1=Cc2ccc(F)cc2C(C(C(C)=O)C(=O)OC)N1C(=O)OC (stereo not given) returned RORgamma inh 2% and VP16 counter 22%.
